# B1: unnamed (peptide)
# chain: GDHPKGPPPPPPPDE
# B2: unnamed (peptide)
# chain: VPKEPAPAPPPEPDM
# Columns and labels:
# Assay in all cases: SPOT peptide array binding signal intensity (averaged, normalized) (arbitrary units (background-subtracted, floor 0; scale differs between SH3 domains)); higher = stronger binding of the SH3 domain to the peptide
# AgAbp1 = biological target: AgAbp1
# Method in brief: (§1)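 Detection of bound protein relied on anti-GST antibody, an HRP anti-mouse secondary and luminol, with imaging and quantification in Genespotter. The bound protein was GST-fused SH3 domains from four yeast species, incubated at 10 μg/ml overnight at 4°C in TBS-based blocking buffer on cellulose membranes carrying synthetic 15-mer peptides with cysteines replaced by serines. Binding signal is normalized, background-subtracted spot intensity averaged over replicates, in arbitrary units that differ between domains.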
# AgBbc1 = biological target: AgBbc1
# Method in brief: as §1
# AgBem1-D1 = biological target: AgBem1-D1
# Method in brief: as §1
# AgBzz1-D1 = biological target: AgBzz1-D1
# Method in brief: as §1
# AgBzz1-D2 = biological target: AgBzz1-D2
# Method in brief: as §1
# AgCyk3 = biological target: AgCyk3
# Method in brief: as §1
# AgFus1 = biological target: AgFus1
# Method in brief: as §1
# AgHof1 = biological target: AgHof1
# Method in brief: as §1
# AgHse1 = biological target: AgHse1
# Method in brief: as §1
# AgLsb1 = biological target: AgLsb1
# Method in brief: as §1
# AgLsb4 = biological target: AgLsb4
# Method in brief: as §1
# AgMyo5 = biological target: AgMyo5
# Method in brief: as §1
# AgNbp2 = biological target: AgNbp2
# Method in brief: as §1
# AgRvs167 = biological target: AgRvs167
# Method in brief: as §1
# AgSho1 = biological target: AgSho1
# Method in brief: as §1
# AgSla1-D1-D2 = biological target: AgSla1-D1-D2
# Method in brief: as §1
# AgSla1-D3 = biological target: AgSla1-D3
# Method in brief: as §1
# CaAbp1-D1 = biological target: CaAbp1-D1
# Method in brief: as §1
# CaAbp1-D2 = biological target: CaAbp1-D2
# Method in brief: as §1
# CaBbc1 = biological target: CaBbc1
# Method in brief: as §1
# CaBem1-D1 = biological target: CaBem1-D1
# Method in brief: as §1
# CaBzz1-D1 = biological target: CaBzz1-D1
# Method in brief: as §1
# CaBzz1-D2 = biological target: CaBzz1-D2
# Method in brief: as §1
# CaCyk3 = biological target: CaCyk3
# Method in brief: as §1
# CaFus1 = biological target: CaFus1
# Method in brief: as §1
# CaHof1 = biological target: CaHof1
# Method in brief: as §1
# CaHse1 = biological target: CaHse1
# Method in brief: as §1
# CaLsb1 = biological target: CaLsb1
# Method in brief: as §1
# CaLsb4 = biological target: CaLsb4
# Method in brief: as §1
# CaMyo5 = biological target: CaMyo5
# Method in brief: as §1
# CaNbp2 = biological target: CaNbp2
# Method in brief: as §1
# CaRvs167 = biological target: CaRvs167
# Method in brief: as §1
# CaRvs167-3 = biological target: CaRvs167-3
# Method in brief: as §1
# CaSho1 = biological target: CaSho1
# Method in brief: as §1
# CaSla1-D1-D2 = biological target: CaSla1-D1-D2
# Method in brief: as §1
# CaSla1-D3 = biological target: CaSla1-D3
# Method in brief: as §1
# ScAbp1 = biological target: ScAbp1
# Method in brief: as §1
# ScBbc1 = biological target: ScBbc1
# Method in brief: as §1
# ScBem1-D1 = biological target: ScBem1-D1
# Method in brief: as §1
# ScBzz1-D1 = biological target: ScBzz1-D1
# Method in brief: as §1
# ScBzz1-D2 = biological target: ScBzz1-D2
# Method in brief: as §1
# ScCyk3 = biological target: ScCyk3
# Method in brief: as §1
# ScFus1 = biological target: ScFus1
# Method in brief: as §1
# ScHof1 = biological target: ScHof1
# Method in brief: as §1
# ScHse1 = biological target: ScHse1
# Method in brief: as §1
# ScLsb1 = biological target: ScLsb1
# Method in brief: as §1
# ScLsb2 = biological target: ScLsb2
# Method in brief: as §1
# ScLsb3 = biological target: ScLsb3
# Method in brief: as §1
# ScLsb4 = biological target: ScLsb4
# Method in brief: as §1
# ScMyo3 = biological target: ScMyo3
# Method in brief: as §1
# ScMyo5 = biological target: ScMyo5
# Method in brief: as §1
# ScNbp2 = biological target: ScNbp2
# Method in brief: as §1
# ScPex13 = biological target: ScPex13
# Method in brief: as §1
# ScRvs167 = biological target: ScRvs167
# Method in brief: as §1
# ScSho1 = biological target: ScSho1
# Method in brief: as §1
# ScSla1-D1-D2 = biological target: ScSla1-D1-D2
# Method in brief: as §1
# ScSla1-D3 = biological target: ScSla1-D3
# Method in brief: as §1
# SpAbp1-D1 = biological target: SpAbp1-D1
# Method in brief: as §1
# SpBbc1 = biological target: SpBbc1
# Method in brief: as §1
# SpBzz1-D1 = biological target: SpBzz1-D1
# Method in brief: as §1
# SpBzz1-D2 = biological target: SpBzz1-D2
# Method in brief: as §1
# SpCyk3 = biological target: SpCyk3
# Method in brief: as §1
# SpHof1 = biological target: SpHof1
# Method in brief: as §1
# SpHof1-2 = biological target: SpHof1-2
# Method in brief: as §1
# SpHof1-3 = biological target: SpHof1-3
# Method in brief: as §1
# SpHse1 = biological target: SpHse1
# Method in brief: as §1
# SpLsb1 = biological target: SpLsb1
# Method in brief: as §1
# SpLsb4 = biological target: SpLsb4
# Method in brief: as §1
# SpMyo1 = biological target: SpMyo1
# Method in brief: as §1
# SpNbp2 = biological target: SpNbp2
# Method in brief: as §1
# SpPex13 = biological target: SpPex13
# Method in brief: as §1
# SpRvs167 = biological target: SpRvs167
# Method in brief: as §1
# SpSla1-D1-D2 = biological target: SpSla1-D1-D2
# Method in brief: as §1
# SpSla1-D3 = biological target: SpSla1-D3
# Method in brief: as §1
binder,measurement,setting,value
B1,SPOT peptide array binding signal intensity,AgAbp1,≤ 0
same,SPOT peptide array binding signal intensity,AgBbc1,1
same,SPOT peptide array binding signal intensity,AgBem1-D1,≤ 0
same,SPOT peptide array binding signal intensity,AgBzz1-D1,870
same,SPOT peptide array binding signal intensity,AgBzz1-D2,85
same,SPOT peptide array binding signal intensity,AgCyk3,≤ 0
same,SPOT peptide array binding signal intensity,AgFus1,3.5
same,SPOT peptide array binding signal intensity,AgHof1,≤ 0
same,SPOT peptide array binding signal intensity,AgHse1,≤ 0
same,SPOT peptide array binding signal intensity,AgLsb1,≤ 0
same,SPOT peptide array binding signal intensity,AgLsb4,11.5
same,SPOT peptide array binding signal intensity,AgMyo5,1360
same,SPOT peptide array binding signal intensity,AgNbp2,9
same,SPOT peptide array binding signal intensity,AgRvs167,0.167
same,SPOT peptide array binding signal intensity,AgSho1,11
same,SPOT peptide array binding signal intensity,AgSla1-D1-D2,6
same,SPOT peptide array binding signal intensity,AgSla1-D3,358
same,SPOT peptide array binding signal intensity,CaAbp1-D1,≤ 0
same,SPOT peptide array binding signal intensity,CaAbp1-D2,≤ 0
same,SPOT peptide array binding signal intensity,CaBbc1,≤ 0
same,SPOT peptide array binding signal intensity,CaBem1-D1,≤ 0
same,SPOT peptide array binding signal intensity,CaBzz1-D1,3200
same,SPOT peptide array binding signal intensity,CaBzz1-D2,2040
same,SPOT peptide array binding signal intensity,CaCyk3,≤ 0
same,SPOT peptide array binding signal intensity,CaFus1,≤ 0
same,SPOT peptide array binding signal intensity,CaHof1,0.25
same,SPOT peptide array binding signal intensity,CaHse1,6.5
same,SPOT peptide array binding signal intensity,CaLsb1,≤ 0
same,SPOT peptide array binding signal intensity,CaLsb4,5.5
same,SPOT peptide array binding signal intensity,CaMyo5,41
same,SPOT peptide array binding signal intensity,CaNbp2,≤ 0
same,SPOT peptide array binding signal intensity,CaRvs167,≤ 0
same,SPOT peptide array binding signal intensity,CaRvs167-3,1.25
same,SPOT peptide array binding signal intensity,CaSho1,≤ 0
same,SPOT peptide array binding signal intensity,CaSla1-D1-D2,≤ 0
same,SPOT peptide array binding signal intensity,CaSla1-D3,1.75
same,SPOT peptide array binding signal intensity,ScAbp1,≤ 0
same,SPOT peptide array binding signal intensity,ScBbc1,2.5
same,SPOT peptide array binding signal intensity,ScBem1-D1,≤ 0
same,SPOT peptide array binding signal intensity,ScBzz1-D1,4000
same,SPOT peptide array binding signal intensity,ScBzz1-D2,31.5
same,SPOT peptide array binding signal intensity,ScCyk3,≤ 0
same,SPOT peptide array binding signal intensity,ScFus1,2.5
same,SPOT peptide array binding signal intensity,ScHof1,≤ 0
same,SPOT peptide array binding signal intensity,ScHse1,7.5
same,SPOT peptide array binding signal intensity,ScLsb1,≤ 0
same,SPOT peptide array binding signal intensity,ScLsb2,≤ 0
same,SPOT peptide array binding signal intensity,ScLsb3,≤ 0
same,SPOT peptide array binding signal intensity,ScLsb4,≤ 0
same,SPOT peptide array binding signal intensity,ScMyo3,1390
same,SPOT peptide array binding signal intensity,ScMyo5,1300
same,SPOT peptide array binding signal intensity,ScNbp2,≤ 0
same,SPOT peptide array binding signal intensity,ScPex13,≤ 0
same,SPOT peptide array binding signal intensity,ScRvs167,0.333
same,SPOT peptide array binding signal intensity,ScSho1,≤ 0
same,SPOT peptide array binding signal intensity,ScSla1-D1-D2,≤ 0
same,SPOT peptide array binding signal intensity,ScSla1-D3,≤ 0
same,SPOT peptide array binding signal intensity,SpAbp1-D1,≤ 0
same,SPOT peptide array binding signal intensity,SpBbc1,1.25
same,SPOT peptide array binding signal intensity,SpBzz1-D1,42
same,SPOT peptide array binding signal intensity,SpBzz1-D2,1.5
same,SPOT peptide array binding signal intensity,SpCyk3,≤ 0
same,SPOT peptide array binding signal intensity,SpHof1,≤ 0
same,SPOT peptide array binding signal intensity,SpHof1-2,1.5
same,SPOT peptide array binding signal intensity,SpHof1-3,≤ 0
same,SPOT peptide array binding signal intensity,SpHse1,85.2
same,SPOT peptide array binding signal intensity,SpLsb1,0.5
same,SPOT peptide array binding signal intensity,SpLsb4,≤ 0
same,SPOT peptide array binding signal intensity,SpMyo1,1500
same,SPOT peptide array binding signal intensity,SpNbp2,≤ 0
same,SPOT peptide array binding signal intensity,SpPex13,2
same,SPOT peptide array binding signal intensity,SpRvs167,9
same,SPOT peptide array binding signal intensity,SpSla1-D1-D2,9
same,SPOT peptide array binding signal intensity,SpSla1-D3,≤ 0
B2,SPOT peptide array binding signal intensity,CaNbp2,37
same,SPOT peptide array binding signal intensity,CaRvs167,≤ 0
same,SPOT peptide array binding signal intensity,CaRvs167-3,3.25
same,SPOT peptide array binding signal intensity,CaSho1,3.5
same,SPOT peptide array binding signal intensity,CaSla1-D1-D2,9
same,SPOT peptide array binding signal intensity,CaSla1-D3,≤ 0
same,SPOT peptide array binding signal intensity,ScAbp1,≤ 0
same,SPOT peptide array binding signal intensity,ScBbc1,≤ 0
same,SPOT peptide array binding signal intensity,ScBem1-D1,≤ 0
same,SPOT peptide array binding signal intensity,ScBzz1-D1,≤ 0
same,SPOT peptide array binding signal intensity,ScBzz1-D2,21
same,SPOT peptide array binding signal intensity,ScCyk3,≤ 0
same,SPOT peptide array binding signal intensity,ScFus1,≤ 0
same,SPOT peptide array binding signal intensity,ScHof1,≤ 0
same,SPOT peptide array binding signal intensity,ScHse1,7.25
same,SPOT peptide array binding signal intensity,ScLsb1,≤ 0
same,SPOT peptide array binding signal intensity,ScLsb2,≤ 0
same,SPOT peptide array binding signal intensity,ScLsb3,≤ 0
same,SPOT peptide array binding signal intensity,ScLsb4,≤ 0
same,SPOT peptide array binding signal intensity,ScMyo3,1170
same,SPOT peptide array binding signal intensity,ScMyo5,779
same,SPOT peptide array binding signal intensity,ScNbp2,10.5
same,SPOT peptide array binding signal intensity,ScPex13,≤ 0
same,SPOT peptide array binding signal intensity,ScRvs167,≤ 0
same,SPOT peptide array binding signal intensity,ScSho1,≤ 0
same,SPOT peptide array binding signal intensity,ScSla1-D1-D2,3.5
same,SPOT peptide array binding signal intensity,ScSla1-D3,6.5
same,SPOT peptide array binding signal intensity,SpAbp1-D1,≤ 0
same,SPOT peptide array binding signal intensity,SpBbc1,1.12
same,SPOT peptide array binding signal intensity,SpBzz1-D1,≤ 0
same,SPOT peptide array binding signal intensity,SpBzz1-D2,0.25
same,SPOT peptide array binding signal intensity,SpCyk3,≤ 0
same,SPOT peptide array binding signal intensity,SpHof1,≤ 0
same,SPOT peptide array binding signal intensity,SpHof1-2,6.38
same,SPOT peptide array binding signal intensity,SpHof1-3,20.2
same,SPOT peptide array binding signal intensity,SpHse1,1.5
same,SPOT peptide array binding signal intensity,SpLsb1,≤ 0
same,SPOT peptide array binding signal intensity,SpLsb4,≤ 0
same,SPOT peptide array binding signal intensity,SpMyo1,670
same,SPOT peptide array binding signal intensity,SpNbp2,21
same,SPOT peptide array binding signal intensity,SpPex13,≤ 0
same,SPOT peptide array binding signal intensity,SpRvs167,≤ 0
same,SPOT peptide array binding signal intensity,SpSla1-D1-D2,8
same,SPOT peptide array binding signal intensity,SpSla1-D3,8.5
